In PubChem BioAssay (NCATS):
Inconclusive results are not listed. A call without a number means that no potency is given here. Values without a mark were called inactive. The source made the active and inactive calls. Calls follow the shape of the dose curve; as a rule, active = well fitted curve in the direction sought with a large enough effect; inconclusive = small, poorly fitted or top-dose-only effect, or another doubt; inactive = no such curve, though single readings can be large; an effect the other way counts as inactive or inconclusive.

Tests used:
[1] = molecular target: Aldehyde dehydrogenase, mitochondrial (Homo sapiens) (UniProt P05091); experiment: qHTS for Inhibitors of the Aldehyde Dehydrogenase Family (ALDH2) Primary screen (AID 2061308); conditions: ALDH2 enzyme inhibition qHTS, 1536-well; series mostly up to 56 µM; also: nearly all actives have a fitted effect of over 55% in size
[2] = molecular target: Retinaldehyde dehydrogenase 3 (Homo sapiens) (UniProt P47895); experiment: qHTS for Inhibitors of the Aldehyde Dehydrogenase Family (ALDH1A3) Primary screen (AID 2061315); conditions: ALDH inhibition qHTS; series mostly up to 56 µM
[3] = molecular target: Retinaldehyde dehydrogenase 3 (Homo sapiens) (UniProt P47895); experiment: qHTS for Inhibitors of the Aldehyde Dehydrogenase Family (ALDH1A3) Validation screen (AID 2061312); conditions: ALDH1A3 enzyme inhibition qHTS validation, fluorescence; series mostly up to 84.7 µM; also: nearly all actives have a fitted effect of over 45% in size
[4] = BET inhibitor-based combinations targeting novel dependencies in MECOM-rearranged (r) AML: SET-2 cell line (AID 2202231); conditions: SET-2 AML cells viability, CellTiter-Glo luminescence, 48 h; viability: hits give low values, concentration not given here; also: nearly all actives have a fitted effect of over 35% in size; also: potency is read from the fitted curve at half-maximal effect
Summary of the method: (§1)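 500 cells/well; 11-pt dose curve; 48 h, standard incubator; CellTiter-Glo luminescence after 15 min RT; DMSO/empty-well normalization; AUC plus Z-AUC (mean-centered within each line).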

[5] = BET inhibitor-based combinations targeting novel dependencies in MECOM-rearranged (r) AML: OCI-AML3 cell line (AID 2202232); conditions: CellTiter-Glo luminescence, 48 h; Potency: OCI-AML3 viability; series mostly up to 46 µM; also: nearly all actives have a fitted effect of over 35% in size; also: potency is read from the fitted curve at half-maximal effect
Summary of the method: as §1

[6] = BET inhibitor-based combinations targeting novel dependencies in MECOM-rearranged (r) AML: UCSD-AML1 cell line (AID 2202235); conditions: UCSD-AML1 AML cells viability, CellTiter-Glo, 48 h; series mostly up to 46 µM; also: potency is read from the fitted curve at half-maximal effect; nearly all actives have a fitted effect of over 40% in size
Summary of the method: (§2)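 Cells were plated at 500 per well and exposed to each drug across an 11-point dose range for 48 hr at standard incubator conditions. Viability was read by CellTiter-Glo luminescence, and activity was expressed as AUC and per-cell-line Z-transformed AUC.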

[7] = BET inhibitor-based combinations targeting novel dependencies in MECOM-rearranged (r) AML: AML-191 cell line (AID 2202236; also: nearly all actives have a fitted effect of over 35% in size; also: potency is read from the fitted curve at half-maximal effect); conditions: AML-191 viability, CellTiter-Glo luminescence, 48 h; series mostly up to 46 µM
Summary of the method: as §1

[8] = BET inhibitor-based combinations targeting novel dependencies in MECOM-rearranged (r) AML: AML-194 cell line (AID 2202237; also: nearly all actives have a fitted effect of over 40% in size; also: potency is read from the fitted curve at half-maximal effect); conditions: AML-194 (MECOM-r AML) viability, CellTiter-Glo, 48 h; series mostly up to 46 µM
Summary of the method: as §1

[9] = BET inhibitor-based combinations targeting novel dependencies in MECOM-rearranged (r) AML: MV-4-11 cell line (AID 2202233); conditions: MV-4-11 AML viability, CellTiter-Glo luminescence, 48 h; series mostly up to 46 µM; also: nearly all actives have a fitted effect of over 45% in size
Summary of the method: as §2

For `C=C[C@@]1(C)CCC2C(=CCC3[C@]2(C)CCC[C@@]3(C)C(=O)O)C1` (some centres undefined), the Potency [1] was “inactive” and the Potency [2] was “inactive”.

In the case of `Cc1cc(OCc2nnc(SC3CCCC3)n2-c2cccnc2)ccc1-c1ccc(S(C)(=O)=O)cc1`, the Potency [1] is reported as “inactive”, the Potency [3] is reported as “inactive” and the Potency [2] is reported as “inactive”. For the same compound, the Potency [4] was 6.61 µM (active), the Potency [5] was 3.72 µM (active) and the Potency [6] was 5.9 µM (active). For the same compound, the Potency [7] was 8.33 µM (active) and the Potency [8] was 7.42 µM (active).

In the case of `COC(=O)N(C)c1c(N)nc(-c2nn(Cc3ccccc3F)c3ncccc23)nc1N`, the Potency [1] is reported as “inactive”, the Potency [3] is reported as “inactive” and the Potency [2] is reported as “inactive”. The viability [4] was 119%, the Potency [5] was “inactive” and the Potency [9] was “inactive”. For the same compound, the Potency [7] was “inactive” and the Potency [8] was “inactive”.

With `COc1cc2c(cc1OC)N1C(=O)C[C@]34C=CCN5CC[C@@H]2[C@@H](CC3)[C@]514` the Potency [1] was “inactive” and the Potency [2] was “inactive”.

For `C/C=C(\C)C(=O)O[C@H]1C=CC(=O)O[C@H]1/C=C/[C@@H](O)[C@H](C)O`, the Potency [1] was “inactive” and the Potency [2] was “inactive”.

With `CCNC(=O)Nc1ccc2ncc(Nc3ccc(C)cc3)nc2n1` the Potency [1] was “inactive” and the Potency [2] was “inactive”.

With `CC(C)CC(=O)O[C@@H]1O[C@H](CO)[C@@H](O[C@H]2O[C@H](C)[C@@H](N[C@H]3C=C(CO)[C@@H](O[C@H]4O[C@H](CO)[C@@H](O[C@H]5O[C@H](CO)[C@@H](O[C@H]6O[C@H](CO)[C@@H](O)[C@H](O)[C@H]6O)[C@H](O)[C@H]5O)[C@H](O)[C@H]4O)[C@H](O)[C@H]3O)[C@H](O)[C@H]2O)[C@H](O)[C@H]1O` the Potency [1] was “inactive” and the Potency [2] was “inactive”.

With `CC(=O)OC1CCC2(C)C(CCC3(C)C2CC=C2C4CC(C)(C)CCC4(C)CCC23C)C1(C)C(=O)O` (centres undefined) the Potency [1] was “inactive” and the Potency [2] was “inactive”.

For `CCOC(=O)c1ccc(OCCC2CCN(c3ccc(C)nn3)CC2)cc1`, the Potency [1] was “inactive” and the Potency [2] was “inactive”.

In the case of `O=C(O[C@H]1[C@@H]2C=CO[C@@H](O[C@@H]3O[C@H](CO)[C@@H](O)[C@H](O)[C@H]3O)[C@@H]2[C@@]2(CO)O[C@@H]12)c1ccc(O)cc1`, the Potency [1] is reported as “inactive” and the Potency [2] is reported as “inactive”.

For `C[C@H]1CC[C@@]2(OC1)O[C@H]1CC3C4CC[C@H]5C[C@@H](O[C@@H]6O[C@H](CO)[C@H](O[C@@H]7O[C@H](CO)[C@@H](O)[C@H](O[C@@H]8OC[C@@H](O)[C@H](O)[C@H]8O)[C@H]7O[C@@H]7O[C@H](CO)[C@@H](O)[C@H](O)[C@H]7O)[C@H](O)[C@H]6O)[C@H](O)C[C@]5(C)C4=CC(=O)[C@]3(C)[C@H]1[C@@H]2C` (some centres undefined), the Potency [1] was “inactive” and the Potency [2] was “inactive”.

With `CC1=C2C(=O)C=C(CO)C2C2OC(=O)C(CS(=O)(=O)O)C2C(OC(=O)Cc2ccc(O)cc2)C1` (centres undefined) the Potency [1] was “inactive” and the Potency [2] was “inactive”.

Work on `C[C@@H]1O[C@@H](O[C@H]2[C@H](OC(=O)[C@]34CCC(C)(C)C[C@H]3C3=CCC5[C@@]6(C)C[C@H](O)[C@H](O[C@@H]7O[C@H](C(=O)O)[C@@H](O)[C@H](O)[C@H]7O)[C@@](C)(CO)C6[C@H](O)C[C@@]5(C)[C@]3(C)C[C@H]4O)O[C@@H](CO)[C@@H]2O)[C@H](O)[C@H](O)[C@H]1O[C@@H]1OC[C@@H](O)[C@H](O[C@H]2OC[C@](O)(CO)[C@H]2O)[C@H]1O` (some centres undefined) yielded an activity change, negative = inhibition [1] of 4.26% [at 11.2 µM] and an activity change, negative = inhibition [2] of 16.1% [at 11.2 µM].

With `Cc1ncc([N+](=O)[O-])n1CC(O)CN1CCOCC1` (centres undefined) the Potency [1] was “inactive” and the Potency [2] was “inactive”.

In the case of `C=CCC1=C[C@]2(OC)[C@H](C)[C@@H](c3ccc4c(c3)OCO4)O[C@]2(OC)CC1=O`, the Potency [1] is reported as “inactive” and the Potency [2] is reported as “inactive”.

For `C=CCc1ccc(O[C@@H]2O[C@H](CO[C@@H]3O[C@H](CO)[C@@H](O)[C@H](O)[C@H]3O)[C@@H](O)[C@H](O)[C@H]2O)c(O)c1`, the Potency [1] was “inactive” and the Potency [2] was “inactive”.

With `CC1(C)C[C@@H]2[C@H](C1)[C@@]1(C)C[C@]13C(O)OC[C@]3(O)[C@H]2O` (some centres undefined) the Potency [1] was “inactive” and the Potency [2] was “inactive”.

With `CC1=C[C@H](O)[C@H]2C(C)(C)CCC[C@]2(C)[C@@]1(O)CO` the Potency [1] was “inactive” and the Potency [2] was “inactive”.

For `CN1[C@@H]2CC[C@H]1CC(OC(=O)c1c[nH]c3ccccc13)C2` (some centres undefined), the Potency [1] was “inactive” and the Potency [2] was “inactive”.

With `C=C1C(=O)OC2/C=C(\CO)CC/C=C(\C=O)CC(OC(=O)CC(C)C)C12` (centres undefined) the Potency [1] was “inactive” and the Potency [2] was “inactive”.

With `C=C1CCCC2(C)CCC(C(C)(C)OC3OC(C)C(O)C(O)C3OC(=O)/C(C)=C\C)CC12` (centres undefined) the Potency [1] was “inactive” and the Potency [2] was “inactive”.

With `C[C@@H]1O[C@@H](O[C@@H]2[C@@H](O)[C@H](O[C@H]3[C@H](O[C@H]4CC[C@@]5(C)C(CC[C@]6(C)C5CC=C5[C@@H]7CC(C)(C)CC[C@]7(C(=O)O[C@@H]7O[C@H](CO)[C@@H](O)[C@H](O)[C@H]7O)CC[C@]56C)C4(C)C)O[C@H](C(=O)O)[C@@H](O)[C@@H]3O)OC[C@H]2O)[C@H](O)[C@H](O)[C@H]1O` (some centres undefined) the Potency [1] was “inactive” and the Potency [2] was “inactive”.

In the case of `N#C[C@@H]1CCCN1C(=O)CNC12CC3CC(CC(O)(C3)C1)C2`, the Potency [1] is reported as “inactive” and the Potency [2] is reported as “inactive”.

In the case of `C/C(=C/CCC(CO)C1CCC2(C)C3CCC4C(C)(C)C(OC5OC(CO)C(O)C(O)C5O)CC(O)C45CC35CCC12C)COC1OC(CO)C(O)C(O)C1O` (centres undefined), the Potency [1] is reported as “inactive” and the Potency [2] is reported as “inactive”.

With `CCOCc1cc(OC)c(-c2ccc(C[C@H](NC(=O)c3c(F)cccc3F)C(=O)O)cc2)c(OC)c1` the Potency [1] was “inactive” and the Potency [2] was “inactive”.

In the case of `C[C@@H]1O[C@@H](O[C@H]2[C@H](O)[C@@H](C(=O)O)O[C@@H](O[C@H]3CC[C@@]4(C)C(CC[C@]5(C)C4CC=C4C6CC(C)(C)CC[C@]6(C(=O)O)CC[C@]45C)C3(C)C)[C@@H]2O[C@@H]2O[C@H](CO)[C@@H](O)[C@H](O)[C@H]2O)[C@H](O)[C@H](O)[C@H]1O` (some centres undefined), the Potency [1] is reported as “inactive” and the Potency [2] is reported as “inactive”.
